In PubChem BioAssay (NCI):
About 83,000 compounds went through this panel and 20% of them were active in at least one assay; those are over-represented in the sample as a whole.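 Testing used 96-well plates and a 48-hour single-concentration exposure. Example: -40 means 40% of the starting cells died.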 The source made the active and inactive calls. Rule for the calls: active = growth percent below 10; inactive = the rest.

What was measured:
Test in all cases: NCI-60 one-dose screen, 48 h (100 = growth as untreated, 0 = no growth, -100 = all killed)
[1] = system: SR leukemia; settings: 10 µM unless noted
[2] = system: RPMI-8226 leukemia; settings: 10 µM unless noted
[3] = system: OVCAR-8 ovarian; settings: 10 µM unless noted
[4] = system: OVCAR-5 ovarian; settings: 10 µM unless noted
[5] = system: OVCAR-4 ovarian; settings: 10 µM unless noted
[6] = system: SK-OV-3 ovarian; settings: 10 µM unless noted
[7] = system: IGROV1 ovarian; settings: 10 µM unless noted
[8] = system: OVCAR-3 ovarian; settings: 10 µM unless noted
[9] = system: HS 578T breast; settings: 10 µM
[10] = system: NCI/ADR-RES ovarian; settings: 10 µM unless noted
[11] = system: BT-549 breast; settings: 10 µM unless noted
[12] = system: MDA-MB-435 melanoma; settings: 10 µM unless noted
[13] = system: SW-620 colon; settings: 10 µM unless noted
[14] = system: MCF7 breast; settings: 10 µM unless noted
[15] = system: HCT-116 colon; settings: 10 µM unless noted
[16] = system: HCC-2998 colon; settings: 10 µM unless noted
[17] = system: KM12 colon; settings: 10 µM unless noted
[18] = system: T-47D breast; settings: 10 µM unless noted

Measured: growth

Cn1nc(C(F)(F)F)cc1-c1c[nH]c(OCc2ccc(Cl)cc2)c(-c2ccc(Cl)c(C(F)(F)F)c2)c1=O
active: [2] -26.6% | [6] -6.23% | [8] 7.83% | [9] -1.78% | [10] 1.94% | [11] 2.51% | [12] 1.96% | [14] 1.28% | [15] 4.49% | [17] 8.85%
inactive: [1] 27.5% | [3] 12.5% | [4] 13% | [5] 15.3% | [7] 24.1% | [13] 12.6% | [16] 13.3%

Nc1n[nH]c2ccc([C@@H]3Nc4c(F)cc5[nH]ncc5c4[C@H]4C5CCC(C5)[C@@H]34)cc12 (stereo partly specified)
inactive: [1] 42.8% | [2] 21.3% | [3] 22% | [4] 30.8% | [5] 29.4% | [6] 39.1% | [7] 20.9% | [9] 20.9% | [10] 13.8% | [11] 27% | [13] 21.8% | [14] 18.5% | [16] 28.1% | [17] 10.4%
active: [8] -16.7% | [12] -11.5% | [15] 7.44%

CN1CCN(Cc2ccc(NC(=O)c3cncc(C#Cc4ncc5cnccn45)c3)cc2C(F)(F)F)CC1
inactive: [1] 50.8% | [2] 44.3% | [3] 70% | [4] 35.1% | [5] 41.3% | [6] 42.8% | [7] 42.2% | [8] 69.6% | [9] 52.2% | [10] 92.7% | [11] 63.7% | [12] 39.3% | [13] 22% | [14] 36% | [15] 16.6% | [16] 43.1% | [17] 13.2%

COc1c(B(O)O)cccc1-c1nc2c(F)cc3n[nH]c(C)c3c2c2c1CCCC2
inactive: [1] 42% | [3] 17.3% | [5] 43.7% | [7] 16.3% | [10] 36.4% | [11] 21.2% | [12] 21.2% | [13] 15.3% | [14] 15% | [15] 10.5% | [16] 51.7% | [17] 20.5%
active: [2] 6.03% | [4] 8.74% | [6] -1.49% | [8] 9.19% | [9] 9.55%

C#CC[C@@H]1C[C@]2(C)[C@H]3CC[C@@H]4[C@H]5C(C(=C)C)CC[C@]5(C(=O)NCCCCCCCCN)CC[C@@]4(C)[C@]3(C)CC[C@H]2C(C)(C)[C@H]1OC(C)=O (stereo partly specified)
active: [1] -16% | [2] 0.0796% | [13] -2.59% | [14] -18.9% | [15] -88.5%
inactive: [3] 91.3% | [4] 108% | [5] 45.9% | [6] 124% | [7] 85.7% | [8] 55.4% | [9] 109% | [10] 93.8% | [11] 97.5% | [12] 76.5% | [16] 91.1% | [17] 61.9%

O=C(OCc1ccc2c(Br)cc(Br)c(O)c2n1)c1cc2ccccc2[nH]1
inactive: [6] 68.8%
active: [1] 3.2% | [2] -25.2% | [3] -23.7% | [4] -85.4% | [5] -21.2% | [7] -91.5% | [8] -80.8% | [9] -4.51% | [10] -55.2% | [18] -69.5% | [11] -84.3% | [12] -80.6% | [13] -69.2% | [15] -72.9% | [16] -77.7% | [17] -19%

Cn1nc(C(F)(F)F)cc1-c1cc(Cl)c(OCc2ccc(Cl)cc2)c(-c2ccc(Cl)c(C(F)(F)F)c2)c1O
inactive: [1] 17.6% | [3] 14.5% | [4] 10.3% | [5] 17.2% | [7] 25.9% | [13] 12.2% | [16] 13.6%
active: [2] -21.8% | [6] -7.57% | [8] 7.63% | [9] -5.65% | [10] 1.22% | [11] -0.385% | [12] 1.41% | [14] 3.29% | [15] -11.1% | [17] 7.08%

C#CC[C@@H]1C[C@]2(C)[C@H]3CC[C@@H]4[C@H]5C(C(=C)C)CC[C@]5(C(=O)NCCCN5CCN(CCCN)CC5)CC[C@@]4(C)[C@]3(C)CC[C@H]2C(C)(C)[C@H]1OC(C)=O (stereo partly specified)
active: [1] -13.6% | [2] -48.5% | [3] -6.54% | [4] -61.3% | [5] -42.3% | [7] -46.7% | [8] -83% | [12] -73.3% | [13] -79.4% | [14] -75.4% | [15] -95.3% | [16] -23.5% | [17] -74.6%
inactive: [6] 108% | [9] 14.8% | [10] 38.8% | [11] 75.6%

CCCCn1c(-c2ccc(F)cc2)nc2cc(OC)c(OC)cc2c1=O
inactive: [1] 34.4% | [2] 40.2% | [3] 109% | [4] 108% | [5] 112% | [6] 120% | [7] 79.4% | [8] 106% | [9] 101% | [10] 93.9% | [18] 89.1% | [12] 101% | [13] 98.3% | [14] 88.2% | [15] 67.3% | [16] 103% | [17] 95.8%

COc1ccc(-c2oc(=O)ccc2-c2cc(OC)c(OC)c(OC)c2)cc1F
active: [1] 7.57% | [12] -2.61%
inactive: [2] 80.8% | [3] 79.9% | [4] 69.2% | [5] 105% | [6] 106% | [7] 80.4% | [8] 107% | [9] 86.4% | [10] 57.9% | [18] 104% | [11] 98.5% | [13] 46.4% | [15] 60.2% | [17] 41.6%

CCCOC(=O)C1c2cc3c(cc2CC(C)C1C(=O)OCCC)OCO3 (stereo unspecified)
inactive: [1] 90.7% | [2] 99.8% | [3] 102% | [4] 84.7% | [5] 88.7% | [6] 101% | [7] 75.8% | [8] 110% | [9] 103% | [10] 81.4% | [18] 86.2% | [12] 104% | [13] 101% | [14] 100% | [15] 60.1% | [16] 98.6% | [17] 108%

CCCCCCCCCCCCCCCCOc1ccc(S(=O)(=O)N(C)C)cc1[N+](=O)[O-]
inactive: [1] 81.6% | [2] 107% | [3] 102% | [4] 101% | [5] 101% | [6] 79.2% | [7] 98.5% | [8] 117% | [9] 80.4% | [10] 115% | [11] 97.4% | [12] 107% | [13] 113% | [14] 95.8% | [15] 98.2% | [16] 122% | [17] 112%

CNC(=O)c1cc(Oc2ccc(NC(=O)c3nc(S(C)(=O)=O)sc3-c3ccc(F)cc3)cc2)ccn1
inactive: [1] 88% | [2] 15.9% | [3] 102% | [4] 107% | [5] 91.7% | [6] 118% | [7] 100% | [8] 50% | [9] 101% | [10] 94.7% | [18] 26.3% | [11] 105% | [12] 98.2% | [13] 104% | [15] 85.3% | [16] 80.2% | [17] 25.3%

NS(=O)(=O)c1ccc(N2N=C(c3ccc(Br)cc3)CC2c2cn(-c3ccccc3)nc2-c2ccc(Cl)cc2)cc1 (stereo unspecified)
inactive: [1] 72% | [2] 74% | [3] 90.6% | [4] 102% | [5] 93.7% | [6] 94.7% | [7] 93.8% | [8] 95.1% | [9] 100% | [10] 86.6% | [18] 69.2% | [12] 79.6% | [13] 96.1% | [14] 53.1% | [15] 63% | [16] 77.8% | [17] 74.9%

COC(=O)C(CCC(=O)CCl)N1C(=O)c2ccccc2C1=O (stereo unspecified)
active: [1] 8.24% | [2] -8.21%
inactive: [3] 59.2% | [4] 79.3% | [5] 72.9% | [6] 113% | [7] 27.2% | [8] 19.2% | [9] 85.3% | [10] 83.5% | [11] 55.7% | [12] 35.2% | [13] 32.9% | [14] 26.2% | [15] 25% | [16] 89.4% | [17] 101%

O=C(O)/C=C(\c1nc2ccc([N+](=O)[O-])cc2[nH]1)c1cc(Cl)ccc1O
active: [2] -15.7% | [5] 8.51% | [8] -16% | [18] 5.42% | [11] 8.6% | [15] 8.05%
inactive: [1] 29.6% | [3] 24.5% | [4] 87.1% | [6] 29.9% | [7] 25.7% | [9] 45.9% | [10] 17.7% | [12] 20.5% | [13] 28.6% | [16] 27.8% | [17] 21.3%
